Screening results deposited in PubChem BioAssay by National Center for Advancing Translational Sciences (NCATS).
HT1080 IDH1KD tx: kills HT-1080 cells with IDH1 knockdown. HT-1080 IDH1 knockdown viability, ATP luminescence, 48 h. Potency, µM (series often up to 46.1 µM), for inactives: top-dose activity, negative = toxicity, hits mostly cytotoxic. 2% of 360,000 active. AID 686971;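 note: potency is the fitted concentration of half-maximal effect; 0% = DMSO wells and -100% = cell-free medium wells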
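After a 2 h attachment period, IDH1KD HT-1080 cells took pin-transferred compound for 48 h at 37 °C; ATP-based luminescence after 10 min room-temperature reagent incubation reported viability.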
HT1080-NT tox: kills 2HG-producing HT-1080-NT fibrosarcoma cells. 1.6% of 360,000 active. HT-1080-NT fibrosarcoma viability, CellTiter-Glo ATP luminescence, 48 h. Potency, µM (series often up to 46.1 µM), inactives show at the highest dose activity, negative = less viability, most hits filed as cytotoxic;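 note: NT is the 2HG producing partner of a matched IDH1 knockdown line; potency is the fitted concentration of half-maximal effect; 0% = DMSO-treated cells and -100% = media-only wells without cells; nearly all actives have a fitted effect of over 55% in size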
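Viability by CellTiter-Glo luminescence after 48 h compound exposure at 37C of HT-1080-NT cells (750/well, RPMI, 5% FBS). % activity scaled between DMSO wells and medium-only wells, then curve-fitted and categorized by curve class.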
ELG1 DNA repair: inhibitors of ELG1-dependent DNA repair in HEK293T cells; HEK293T ELG1-luciferase reporter, luminescence, 16 h; DNA damage induced by 5-fluorouridine; Potency, µM (highest dose often 46.1 µM), without a hit: top-dose activity change, negative = inhibition, hits mostly inhibitors; 2.3% of 330,000 active; AID 504467; note: potency is the fitted concentration of half-maximal effect; nearly all actives have a fitted effect of over 55% in size
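HEK293T cells expressing luciferase-tagged ELG1 (2,000/well) received 5-Fluorouridine plus compound or DMSO for 16 hr at 37 °C. Luciferase was read by ONE-Glo luminescence after 30 min at room temperature.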
DT40 TDP1 no CPT: qHTS for Inhibitors of human tyrosyl-DNA phosphodiesterase 1 (TDP1): qHTS in cells in absence of CPT; DT40 Tdp1-/- hTDP1 cells, no CPT, ATP luminescence, 48 h; Potency, µM (series often up to 46.2 µM), inactives show at the highest dose activity change, negative = growth inhibition, actives largely listed as inhibitors; 15% of 420,000 active; AID 686978, 2013; note: potency is the fitted concentration of half-maximal effect; nearly all actives have a fitted effect of over 55% in size
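Cells were dispensed at 400 per well, compounds added by pin tool, plates incubated ≥48 hr at 37 °C, then CellTiter-Glo added for 30 min at room temperature before luminescence reading. Line: DT40 Tdp1-/- complemented with hTDP1; camptothecin omitted.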
DT40 TDP1 CPT: DT40-hTDP1 cell growth loss with CPT; 12% of 420,000 active; Potency, µM (top dose mostly 46.2 µM), for inactives: at the top dose activity change, negative = growth inhibition, usual class: inhibitors; chicken DT40 Tdp1-/-;hTDP1 cells + 20 nM CPT, ATP luminescence, 48 h; AID 686979; note: potency is the fitted concentration of half-maximal effect; nearly all actives have a fitted effect of over 55% in size
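Chicken DT40 Tdp1-/- cells complemented with human TDP1, 400 cells/well, exposed to compounds plus 20 nM camptothecin for at least 48 h at 37 C; viability read as ATP content by CellTiter-Glo luminescence.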
IL-1B inflam inh: inhibitors of inflammasome signaling (IL-1 beta secretion); THP-1 LPS/ATP IL-1B secretion, AlphaLISA, 16 h; stronger effect = lower value; activity change, % at 57.5 µM; 4.7% of 360,000 active; AID 743279; in the data active = activity change below about -50%; inconclusive = mostly about -30% to -49%
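Secreted IL-1B measured by AlphaLISA bead assay after 16 h compound exposure of THP-1 cells; compounds (final up to 57.5 uM) added 1 h before LPS (250 ng/mL) and ATP (1.25 mM) stimulation; lower signal means less secretion.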
* hit, by the source's call; ? = inconclusive; nt = not tested or not shown; [ ] = dose if it differs, or a comment. Rows were chosen to be rich in hits. Some 19% of all compounds tested hit in one or more screens of this group. Unless noted, calls come from the whole dose curve; as a rule, active = well fitted curve in the direction sought with a large enough effect; inconclusive = small, poorly fitted or top-dose-only effect, or another doubt; inactive = no such curve, though single readings can be large; an effect the other way counts as inactive or inconclusive. Unless noted, % is set by controls: 0 for no effect and ±100 for the full control effect.

SMILES	HT1080 IDH1KD tx	HT1080-NT tox	ELG1 DNA repair	DT40 TDP1 no CPT	DT40 TDP1 CPT	IL-1B inflam inh
CCCc1c(-c2ccccc2)ncn1Cc1ccccc1OC	?	-27%	nt	5.8µM*	7.3µM*	7
COC(=O)C1=CN(Cc2ccc(OC)c(OC)c2)C=C(C(=O)OC)C1c1cccc(F)c1	-4%	-2%	?	18µM*	16µM*	49
COc1ccc(C(=O)N2CCC3(CCCN(CC(C)C)C3)CC2)cc1	nt	nt	nt	-3%	13%	nt
COC(=O)N1CCC2(CCN(Cc3ccc(C#N)cc3)CC2)CC1	nt	nt	nt	?	1.6µM*	nt
CCc1ccccc1NS(=O)(=O)c1ccc2[nH]cc(C(=O)NC3CCCC3)c(=O)c2c1	18µM*	?	?	?	?	-30
Cc1ccccc1Cc1c(C)nc2nc(SCC(=O)NCCc3ccc(Cl)cc3)nn2c1C	nt	nt	nt	?	16µM*	nt
COC(=O)c1ccc2nc(-c3ccc(F)cc3)c(Cc3ccccc3)n2c1	-1%	8%	nt	23µM*	16µM*	1
Cn1c(=O)n(C)c2cc(N3CCOCC3)c(NC(=O)c3ccc(C(C)(C)C)cc3)cc21	nt	nt	nt	?	-21%	nt
C/C(=N\NC(=O)COc1ccc(C(C)(C)C)cc1)c1ccc(OC(F)F)cc1	-6%	-9%	0%	?	-3%	-13
COc1cccc(/C=N\NC(=O)c2ccc(Cn3cc(Br)c([N+](=O)[O-])n3)o2)c1O	?	?	?	3.3µM*	?	167
CCN(CC)CCN(Cc1cc2cc3c(cc2[nH]c1=O)OCO3)C(=S)NCCOC	1%	-2%	11%	3%	-9%	-28
Cc1ccc(NCC(=O)N=Nc2c(O)[nH]c3ccc([N+](=O)[O-])cc23)cc1	?	?	?	23µM*	?	67
Cc1ccc(S(=O)(=O)Nc2ccc3c(c2)CCC3)cc1C	2%	5%	-3%	-6%	-4%	15
Cc1ccc(C)c(N2CCN(C(=O)c3cc4c(=O)oc5ccccc5c4s3)CC2)c1	nt	nt	nt	-4%	-13%	nt
N#Cc1cccc(-c2cncnc2NCc2cccs2)c1	nt	nt	nt	-2%	-6%	nt
CN1CC(=O)N(CC(=O)Nc2ccc(OC(F)(F)F)cc2)c2ccccc2C1=O	nt	nt	nt	-21%	0%	nt
O=C(O)CCn1c(SCCOc2ccccc2F)nc2ccccc21	0%	-1%	13%	12%	-4%	23
CCCCOCCCNC(=O)C[C@@H]1C[C@@]2(C(=O)OC)CC(C)(C)CC=C2N(Cc2ccco2)C1=O	-3%	-1%	nt	23µM*	21µM*	-2
COc1ccc(-c2noc(CN(C(C)C)S(=O)(=O)c3ccc(Br)cc3)n2)cc1	nt	nt	nt	23µM*	?	nt
COc1ccc(CNC(=O)/C=C/c2ccc(S(=O)(=O)NCc3ccco3)cc2)cc1OC	-1%	-6%	?	26µM*	?	-8
COc1cccc(/C=C2\SC(=S)N(N3CCOCC3)C2=O)c1OC	13%	12%	?	-9%	3%	5
COCOc1cccc(CN2CCC2(C)C(=O)Nc2ccc(C)c(O)c2)c1 (stereo not given)	?	-20%	nt	18µM*	26µM*	-15
Oc1cc(-c2cccs2)cc2c1OCCN(Cc1cn[nH]c1-c1ccc(Cl)cc1)C2	nt	nt	nt	?	18µM*	nt
CCC1CCCCN1C(=O)CCCOc1ccccc1 (stereo not given)	3%	8%	?	?	23µM*	-6
COc1ccccc1C(=O)COC(=O)Cc1n[nH]c(=O)c2ccccc12	0%	6%	-2%	-27%	1%	6
SMILES	HT1080 IDH1KD tx	HT1080-NT tox	ELG1 DNA repair	DT40 TDP1 no CPT	DT40 TDP1 CPT	IL-1B inflam inh
C#CCN(C[C@@H]1[C@@H](OC(=O)NCc2ccc(OC)c(OC)c2)[C@@H](OC(=O)NCc2ccc(OC)c(OC)c2)Cn2c(=O)ccc(=O)n21)S(=O)(=O)c1ccc(C)cc1	21µM*	9.2µM*	nt	15µM*	16µM*	-106*
CC(C)C[C@@H](CN)NC(=O)c1nc[nH]c1C(=O)N[C@@H](C)C(=O)CNC[C@H](C)NC(=O)c1nc[nH]c1C(=O)N[C@@H](CC(C)C)C(=O)O	11%	8%	nt	-13%	-19%	5
COc1ccc(OC2C(=O)N(c3cc(C)ccc3C)C2c2ccc(OC)c(OC)c2)cc1 (stereo not given)	1%	-2%	18µM*	?	?	0
CCC1=NN(C(=O)COc2ccccc2)C(O)(c2ccc(Br)cc2)C1 (stereo not given)	-7%	-20%	?	21µM*	?	6
O=C(N/N=C/C=C/c1ccccc1)c1cc(C2CC2)[nH]n1	0%	-2%	10%	-20%	7%	-54*
O=C(C1CCCCC1)N1C[C@@H](O)[C@H](n2cc(C3CC3)nn2)C[C@@H]1c1ccccc1	10%	4%	nt	-15%	-11%	22
O=C1NC[C@H](CCCCN2C[C@H](Cc3ccccc3)N(CCC3CCCCC3)C(=O)C2=O)N(CCc2ccccc2)C1=O	7%	18%	nt	?	?	-72*
COc1ccc2cc(C=O)n(C)c2c1	13%	0%	1%	3%	-4%	21
CCCCN(CCCC)CC(O)CN(c1cc([N+](=O)[O-])ccc1OC)S(=O)(=O)c1ccccc1 (stereo not given)	?	?	5%	15µM*	?	nt
O=C(Nc1nc2ccccc2s1)c1ccccc1	-12%	-2%	?	-25%	?	1
COc1ccc(C2=CN(Cc3ccccc3)C(c3ccccc3)CC2=O)cc1 (stereo not given)	?	?	?	?	?	-11
O=C1NC[C@@H](CCCCN2C[C@H](Cc3ccccc3)N(CC3CCCCC3)C(=O)C2=O)N(CC2CCCCC2)C1=O	?	?	nt	-20%	-15%	-27
O=C(Cc1ccc(Cl)cc1)Nc1ccc2oc(=O)ccc2c1	-17%	17%	-15%	-27%	-23%	?
C=C(C)[C@@H]1CCC2(C(=O)O)CC[C@]3(C)[C@H](CC[C@@H]4[C@@]5(C)CCC(=O)C(C)(C)[C@@H]5CC[C@]43C)[C@@H]12 (stereo not given in full)	11%	9%	0%	3.7µM*	2.9µM*	54
Cn1cc(-c2csc(C(C)(O)c3cccc(F)c3)n2)cn1 (stereo not given)	-10%	3%	nt	-12%	-9%	18
CCCCN(C)C(=O)c1cn(-c2cccc(OC)c2)c(=O)c2ccccc12	13%	17%	13%	6%	-2%	18
CC(C)(C)c1ccc(CC(=O)N2CCC2(C)C(=O)NS(=O)(=O)c2ccc(F)cc2F)cc1 (stereo not given)	6%	29%	nt	-5%	-6%	-51*
CNC(=S)N1N=C(c2ccc(OC)cc2)CC1c1ccccc1Cl (stereo not given)	-2%	0%	?	?	?	-24
